We go through eight compounds from PubChem BioAssay AID1347142 (National Center for Advancing Translational Sciences (NCATS), 2019).

The structures appear in SMILES notation. Inconclusive results are not listed. A call without a number means that no potency is given here. Calls of active or inactive are those of the source. The call rests on the fitted dose curve; in most records, active means well fitted inhibition curve with a large enough effect; inconclusive means small, poorly fitted or top-dose-only effect; inactive means no such curve, though single readings can be large or run the other way.
Further: nearly all actives have a fitted effect of over 80% in size.
Potency means the concentration at half of the fitted maximal effect.

For this experiment, the target named is N-terminal Xaa-Pro-Lys N-methyltransferase 1 (Homo sapiens) (UniProt Q9BV86). The experiment in a line: qHTS Assay for Inhibitors of N-terminal methyltransferase 1 (NTMT1): ThioGlo3 Assay Confirmatory Screen, Round 1. Conditions: NTMT1 SAHH-coupled ThioGlo3 fluorescence, 30 min; series mostly up to 56.8 µM. The source says: Assay Submitter (PI): Rong Huang Ph.D, Purdue University, West Lafayette, IN 47907 The N-terminal methytransferase 1 is the first methyltransferase that methylates protein alpha-N-amines and plays an important role in regulating cell mitosis, chromatin interactions and DNA repair. It is observed to be over-expressed in various cancer patient tissues like malignant melanoma and colorectal cancer tissues. Knockdown of NTMT1 in cancer cells causes cell mitotic defects and enhances sensitivity to DNA damaging chemotherapeutics. […] These critical cellular processes in which NTMT1 is implicated, coupled with emerging links to cellular dysfunction, strengthen the inference that NTMT1 is a compelling novel anticancer target. Progress have been made in understanding the molecular properties of NTMT1 and the biological consequences of protein alpha-N-terminal methylation, but there are no specific small molecule probes available for NTMT1 to fully characterize its MTase activity. To address this unmet need, a panel of assay is created and established to enable quantitative high-throughput screening (qHTS) for novel, potent, and selective small molecule NTMT1 inhibitors. Two orthogonal qHTS that use different reagents (ThioGlo vs. MTaseGlo) are developed for primary robotic screening against the NCATS chemical library of more than 400,000 small molecules. Identified inhibitors are reacquired, validated, and further characterized. […] Early Translation Branch (ETB) National Center for Advancing Translational Sciences (NCATS) National Institute of Health (NIH)
Chain of N-terminal Xaa-Pro-Lys N-methyltransferase 1 (Homo sapiens) (Q9BV86 whole entry, looked up): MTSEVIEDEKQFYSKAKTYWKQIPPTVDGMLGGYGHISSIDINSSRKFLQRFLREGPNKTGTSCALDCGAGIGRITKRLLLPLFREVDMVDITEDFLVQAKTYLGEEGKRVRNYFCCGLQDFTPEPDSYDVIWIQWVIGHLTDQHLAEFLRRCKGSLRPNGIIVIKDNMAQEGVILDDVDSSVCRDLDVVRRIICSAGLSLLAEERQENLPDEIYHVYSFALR
Materials: NTMT1 enzyme, substrate SPKRIA, control peptide RCC1-6 is provided by the Huang laboratory. ThioGlo3 Assay: In brief, 125nM NTMT1 enzyme was dispensed into a 1536-well assay plate with Aurora Discovery BioRAPTR Flying Reagent Dispenser (FRD, Beckton-Dickenson). Compounds (at various concentration) or 1uM RCC1-6 (SPKRIA) control were transferred to the assay plate using the Kalypsys 1536-pintool apparatus. After 1 min of room temperature incubation, 1uL of substrate (100uM SAM, 10uM SAHH, 15uM ThioGlo3) was added to the wells bringing the final assay volume to 4uL. Initial (background) fluorescence readout (EX: 340nm, EM: 450nm) was then detected using the PerkinElmer ViewLux microplate imager and a final fluorescence readout was taken after 30 min of room temperature incubation. The data was normalized to the background fluorescence.
(In general: Quantitative high-throughput screening tests each substance at several concentrations.)
On to `Nc1ncnc2c1nc(Sc1ccc(Cl)cc1)n2[C@@H]1O[C@@H]2COP(O)(=S)O[C@H]2[C@H]1O` (stereo partly drawn), for which the Potency result is “inactive”. Consider `Nc1ncnc2c1ncn2[C@@H]1O[C@@H]2CO[P@](=O)(S)O[C@H]2[C@H]1O`, for which the Potency entry is “inactive”.

Turning to `CCN(CC)c1ncnc2c1ncn2[C@@H]1O[C@H](COP(=O)(O)OP(=O)(O)C(Br)(Br)P(=O)(O)O)[C@@H](O)[C@H]1O`, the Potency entry was “inactive”. For the compound `Nc1ncnc2c1ncn2[C@@H]1O[C@@H]2COP(O)(=S)O[C@H]2[C@H]1O` (stereo partly drawn), the Potency entry was “inactive”. Regarding `CCNC(=O)[C@H]1O[C@@H](n2cnc3c(N)ncnc32)[C@H](O)C1O` (stereo partly drawn), the Potency entry was “inactive”. `Nc1ncnc2c1ncn2[C@@H]1O[C@H](COP(=O)(O)OP(=O)(O)OP(=O)(O)O)[C@H]2OC3(O[C@H]21)C([N+](=O)[O-])=CC(=[N+]([O-])[O-])C=C3[N+](=O)[O-]` (stereo partly drawn): the Potency result is “inactive”. Regarding `COc1cc2nc(N3CCCN(C)CC3)nc(N(C)C3CCN(C)CC3)c2cc1OC`, the Potency was 24.1 µM (active). `Nc1ncnc2c1ncn2[C@@H]1O[C@H](COP(=O)(O)CP(=O)(O)O)[C@@H](O)[C@H]1O`: the Potency entry was “inactive”.
